Experimental data from PubChem BioAssay AID662 (National Center for Advancing Translational Sciences (NCATS), 2007).
About 1,800 (2.5%) of roughly 71,000 compounds were called active. Another 26% or so got no clear call; they are omitted. The call rests on the fitted dose curve; in most records, active means well fitted activation curve with a large enough effect in the signal ratio, with a control signal flat (not every such curve was filed as active); inconclusive means small, poorly fitted or top-dose-only effect, or effect the other way, or a change in a side signal; inactive means flat fitted curve, though single readings scatter; the % refers to the signal ratio. The sample as a whole holds a higher share of actives than the screen did.

Test: Cell signaling CRE-BLA (Fsk stim); on activity change, negative = inhibition: % of control where 0% means no effect
Conditions: CHO CRE-bla reporter (cAMP response element driving beta-lactamase), forskolin EC10, beta-lactamase ratio; series mostly up to 38.2 µM; activity change, negative = inhibition: at the top concentration
Procedure, shortened: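 AC50 values, positive or negative, reflect shifts in EC10 NKH 477-induced CRE-bla reporter activity in CHO cells. Incubation lasted 3 h at 37 °C before CCF4 substrate (2 h, room temperature) and ratiometric 460/530 nm reading.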
Potency means the concentration at half of the fitted maximal effect.

Activity change, negative = inhibition, inactive:
Cc1ccccc1NC(=O)CNc1ccccc1N1CCCCC1 -7.03%
CC1CN(Cc2nc3c(c(=O)n(C)c(=O)n3C)n2Cc2cccc(Cl)c2)CC(C)O1 (stereo not drawn) 8.04%
CCOC(=O)C1CCc2nc3ccccc3c(=O)n21 (stereo not drawn) 1.43%
Cc1nc2nc(SCC(=O)NCc3ccco3)nn2c(C)c1Cc1ccccc1 -8.05%
CCNc1ncc2ncc(=O)n(CCc3ccccc3)c2n1 -12.5%
CC1=NC2(CCCc3c2no[n+]3[O-])N(O)C1(C)C (stereo not drawn) 8.65% [at 7.6 µM]
Cc1cccc(Br)c1 -6.01%
CCOC(=O)NC(C(F)(F)F)(C(F)(F)F)P(=O)(c1ccccc1)c1ccccc1 -3.9%
O=C1c2cccnc2C(=O)N1Cc1cccs1 -18.3%
Cn1cc(S(=O)(=O)N2CCC(Cc3ccccc3)CC2)c(=O)n(C)c1=O -3.51%
Cc1cccc(NC(=O)COc2ccc(Br)cc2C)n1 7.56%
CC(Sc1nc2ccccc2c(=O)n1Cc1ccco1)C(=O)c1ccccc1 (stereo not drawn) 4.85%
COC(=O)[C@@]1(Cc2ccc(OC)cc2)[C@H]2c3cc(C(=O)N4CCCC4)n(Cc4ccc(OC(F)(F)F)cc4)c3C[C@H]2CN1C(=O)c1ccccc1 -3.5%
O=C(CCCOc1ccccc1)Nc1cccc(C(=O)O)c1 -1.76%
CCCCNC(=O)CSc1nccn1Cc1ccccc1 -2.35%
Cc1cc(N(C)C)cc(C)[n+]1[O-] 2.28%
Cn1c(CNC(=O)C(C)(C)C)nc2ccccc21 4.87%
CCOC(=O)c1ccc(-n2c(C)nc3c(cnn3-c3ccccc3C)c2=O)cc1 4.93%
O=C(NCc1ccco1)c1nc(-c2ccccc2)n(-c2ccccc2)n1 -3.72%
COc1ccc(Oc2ncc3nc(C)c(=O)n(-c4ccccc4)c3n2)cc1 3.91%
CCOC(=O)C(CCOc1cccc(CC)c1)C(=O)OCC -0.602%
CCOc1cccc(-c2nnc3sc(COc4ccc(OC)cc4)nn23)c1 26.2%
O=C(CCC(=O)OCC(F)(F)C(F)F)NCc1ccccc1 -0.132%

Potency, active:
COc1ccc(-c2nn3c(-c4ccccc4)nnc3s2)cc1OC 3.16 µM
COc1ccccc1NC(=O)CSc1nc2sc(C)c(C)c2c(=O)n1Cc1ccco1 3.98 µM
COc1ccc(CNc2ncnc3ccc(-c4cccnc4)cc23)c(OC)c1 1 µM
COc1ccc(C(=O)n2nc(-c3ccc(Cl)cc3)nc2N)cc1OC 2 µM
CCOC(=O)c1oc2ccccc2c1NC(=O)c1cccs1 3.98 µM
